Here are results for 9 molecules from PubChem BioAssay (Tox21).

SMILES strings stand for the structures. Values without a mark were called inactive. Records with an inconclusive call do not appear. Activity calls are given as the source filed them. Unless noted, calls follow the shape of the dose curve; as a rule, active = well fitted curve in the direction sought with a large enough effect in the repeat runs; inconclusive = weak or mixed curves; inactive = no such curve, though single readings can be large; an effect the other way counts as inactive or inconclusive.

Test [1] can be described thus: qHTS assay to test for compound auto fluorescence at 535 nm (green) in HEK293 cells (AID 720680). (In general: qHTS replaces the single test concentration by a dilution series.)
Test [2] is described as follows: qHTS assay to test for compound auto fluorescence at 460 nm (blue) in HEK293 cell free culture (AID 720681). The method in brief: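 Test compounds were pinned into cell-free culture medium (DMEM with 10% FBS) and fluorescence was read directly at Ex/Em 405/460 nm. Signals were expressed as fluorescence equivalents of triamterene, with DMSO vehicle as control.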
A short description of test [3]: qHTS assay to test for compound auto fluorescence at 535 nm (green) in HEK293 cell free culture (AID 720682). The gist of the method:
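No cells present: wells hold DMEM supplemented with 10% FBS, into which compound or vehicle is pinned. Green emission is then recorded (485 nm excitation, 535 nm emission) and scaled to fluorescein.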

A short description of test [4]: qHTS assay to test for compound auto fluorescence at 590 nm (red) in HEK293 cell free culture (AID 720683). The gist of the method: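 Tox21 10K library compounds were pinned into cell-free DMEM with 10% FBS and fluorescence was read at excitation 540 nm. Activity is expressed as Rose Bengal sodium equivalency.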
The nature of test [5]: qHTS assay to test for compound auto fluorescence at 460 nm (blue) in HepG2 cell free culture (AID 720685). The method in brief:
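Compound (23 nL) or DMSO pinned into cell-free MEM with 10% FBS; blue fluorescence read at 405/460 nm excitation/emission, expressed as auto-fluorescence equivalency to triamterene.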

Test [6] is described as follows: qHTS assay to test for compound auto fluorescence at 535 nm (green) in HepG2 cell free culture (AID 720686).
A short description of test [7]: qHTS assay to test for compound auto fluorescence at 460 nm (blue) in HepG2 cells (AID 720687). The method in brief:
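Cells (2,000/well in MEM with 10% FBS) attached overnight at 37 C, then were exposed to compound or DMSO for 1 hr at 37 C, 5% CO2. Fluorescence read at Ex/Em 405/460 nm, expressed as triamterene-equivalent signal.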

In test [8] the target is Glucocorticoid receptor (Homo sapiens) (UniProt P04150). Briefly: qHTS assay to identify small molecule agonists of the glucocorticoid receptor (GR) signaling pathway (AID 720691; active = well fitted activation curve with a large enough effect in the signal ratio in the repeat runs, not every such curve was filed as active; the % refers to the signal ratio). The method in brief: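 Beta-lactamase reporter activity, read as fluorescence intensity, was measured in GR-bla HeLa cells exposed to compounds for 18 h at 37 C and then loaded with LiveBLAzer B/G FRET substrate for 2 h at room temperature.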

The target is the same in test [9]. Briefly: qHTS assay to identify small molecule antagonists of the glucocorticoid receptor (GR) signaling pathway (AID 720692; active = well fitted inhibition curve with a large enough effect in the signal ratio in the repeat runs, not every such curve was filed as active; the % refers to the signal ratio). The gist of the method: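 Fluorescence from cleaved LiveBLAzer B/G FRET substrate reports GRE-driven beta-lactamase in HeLa cells; compounds are tested against 5 nM dexamethasone (final) over 18 h at 37 C, substrate incubation 2 h at room temperature.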

The nature of test [10]: qHTS assay to identify small molecule antagonists of the glucocorticoid receptor (GR) signaling pathway - cell viability counter screen (AID 720693). Also: nearly all actives have a fitted effect of over 55% in size.
The nature of test [11]: qHTS assay for identifying genotoxic compounds that show differential cytotoxicity against isogenic chicken DT40 cell lines with known DNA damage response pathways - wild type cell line (AID 743012). Also: nearly all actives have a fitted effect of over 60% in size. Also: potency is read from the fitted curve at half-maximal effect. The method in brief:
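Quantitative HTS on parental DT40 cells: 40 h compound treatment at 37 C/5% CO2, with viability then determined by CellTiter-Glo luminescence. Values serve as the DNA repair-proficient reference for differential cytotoxicity.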

The nature of test [12]: qHTS assay for identifying genotoxic compounds that show differential cytotoxicity against isogenic chicken DT40 cell lines with known DNA damage response pathways - Rev3 mutant cell line (AID 743014). Also: nearly all actives have a fitted effect of over 55% in size.
A short description of test [13]: qHTS assay for identifying genotoxic compounds that show differential cytotoxicity against isogenic chicken DT40 cell lines with known DNA damage response pathways - Rad54/Ku70 mutant cell line (AID 743015). Also: nearly all actives have a fitted effect of over 60% in size.
Test [14] can be described thus: qHTS assay to identify small molecule antagonists of the androgen receptor (AR) signaling pathway - cell viability counter screen (AID 743033; also: nearly all actives have a fitted effect of over 45% in size).
Test [15] deals with Androgen receptor (Homo sapiens) (UniProt P10275). As to the kind of experiment: qHTS assay to identify small molecule antagonists of the androgen receptor (AR) signaling pathway (AID 743035; active = well fitted inhibition curve with a large enough effect in the signal ratio in the repeat runs, not every such curve was filed as active; the % refers to the signal ratio). The method in brief: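 Cell line: GeneBLAzer AR-UAS-bla GripTite (HEK293). Stimulus: R1881 added after compound. Exposure: 16 h, 37C, 5% CO2. Readout: LiveBLAzer B/G FRET fluorescence after 2 h at room temperature.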

For test [16] the target is unchanged. As to the kind of experiment: qHTS assay to identify small molecule agonists of the androgen receptor (AR) signaling pathway using the MDA cell line (AID 743040; also: nearly all actives have a fitted effect of over 20% in size). The method in brief:
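Luminescence from ONE-Glo, read after 30 min at room temperature, reflects MMTV-driven luciferase in MDA-kb2 cells (AR- and GR-responsive). Treatment lasted 16 h at 37C, 0% CO2.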

Test [17] can be described thus: qHTS assay to identify small molecule antagonists of the androgen receptor (AR) signaling pathway using the MDA cell line - cell viability counter screen (AID 743041; also: nearly all actives have a fitted effect of over 45% in size). The gist of the method:
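Viability counter screen run alongside the AR antagonist reporter: cells seeded 5 h before compound, R1881 added, 16 h incubation at 37C without CO2, fluorescent CellTiter-Fluor signal quantified.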

In test [18] the target is Androgen receptor (Homo sapiens) (UniProt P10275). As to the kind of experiment: qHTS assay to identify small molecule antagonists of the androgen receptor (AR) signaling pathway using the MDA cell line (AID 743042; also: nearly all actives have a fitted effect of over 55% in size). The gist of the method: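 MDA-kb2 cells (human breast carcinoma, stably carrying an MMTV-luciferase reporter responsive to AR and GR) were plated at 3,000 cells/well and preincubated 5 hr at 37C, then given compound plus R1881 agonist for 16 h. ONE-Glo luminescence was read.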

A short description of test [19]: qHTS assay to test for compound auto fluorescence at 590 nm (red) in HepG2 cell free culture (AID 720684). The method in brief:
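Measured in medium alone (MEM containing 10% FBS) following pintool addition of compound; emission at 590 nm with 540 nm excitation, referenced to Rose Bengal sodium.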

Test [20] has as its target Androgen receptor (Homo sapiens) (UniProt P10275). Briefly: qHTS assay to identify small molecule agonists of the androgen receptor (AR) signaling pathway (AID 743036; active = well fitted activation curve with a large enough effect in the signal ratio in the repeat runs, with a control signal flat, not every such curve was filed as active; the % refers to the signal ratio). The method in brief:
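Quantitative HTS of the Tox21 10K library in HEK293 cells bearing a stably integrated UAS-controlled beta-lactamase reporter. Compound exposure lasted 16 h at 37C. Reporter activity was detected by FRET substrate fluorescence after 2 h at room temperature.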
% is scaled to controls: 0 for no effect and ±100 for the full control effect.

Chain of Glucocorticoid receptor (Homo sapiens) (P04150 whole entry, looked up): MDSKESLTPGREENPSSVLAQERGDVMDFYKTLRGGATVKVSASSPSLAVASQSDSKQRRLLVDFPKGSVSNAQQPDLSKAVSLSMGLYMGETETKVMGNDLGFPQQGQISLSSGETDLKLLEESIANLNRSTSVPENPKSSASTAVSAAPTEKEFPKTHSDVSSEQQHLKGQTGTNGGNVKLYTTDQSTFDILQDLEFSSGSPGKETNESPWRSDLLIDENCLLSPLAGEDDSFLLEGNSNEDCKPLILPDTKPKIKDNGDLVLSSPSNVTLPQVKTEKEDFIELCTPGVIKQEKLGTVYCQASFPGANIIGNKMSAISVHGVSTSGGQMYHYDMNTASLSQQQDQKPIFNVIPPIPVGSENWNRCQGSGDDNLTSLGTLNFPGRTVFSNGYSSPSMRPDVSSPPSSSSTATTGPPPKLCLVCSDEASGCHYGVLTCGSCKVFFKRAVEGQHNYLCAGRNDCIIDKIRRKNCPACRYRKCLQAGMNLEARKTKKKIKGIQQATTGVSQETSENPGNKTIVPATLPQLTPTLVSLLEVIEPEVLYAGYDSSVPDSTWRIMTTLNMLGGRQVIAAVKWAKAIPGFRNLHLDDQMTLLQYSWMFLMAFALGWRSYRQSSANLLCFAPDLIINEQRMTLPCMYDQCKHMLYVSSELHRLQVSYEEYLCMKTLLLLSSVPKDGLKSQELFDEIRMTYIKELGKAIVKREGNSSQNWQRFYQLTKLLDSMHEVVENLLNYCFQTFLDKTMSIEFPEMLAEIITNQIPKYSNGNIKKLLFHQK
Chain of Androgen receptor (Homo sapiens) (P10275 whole entry, looked up): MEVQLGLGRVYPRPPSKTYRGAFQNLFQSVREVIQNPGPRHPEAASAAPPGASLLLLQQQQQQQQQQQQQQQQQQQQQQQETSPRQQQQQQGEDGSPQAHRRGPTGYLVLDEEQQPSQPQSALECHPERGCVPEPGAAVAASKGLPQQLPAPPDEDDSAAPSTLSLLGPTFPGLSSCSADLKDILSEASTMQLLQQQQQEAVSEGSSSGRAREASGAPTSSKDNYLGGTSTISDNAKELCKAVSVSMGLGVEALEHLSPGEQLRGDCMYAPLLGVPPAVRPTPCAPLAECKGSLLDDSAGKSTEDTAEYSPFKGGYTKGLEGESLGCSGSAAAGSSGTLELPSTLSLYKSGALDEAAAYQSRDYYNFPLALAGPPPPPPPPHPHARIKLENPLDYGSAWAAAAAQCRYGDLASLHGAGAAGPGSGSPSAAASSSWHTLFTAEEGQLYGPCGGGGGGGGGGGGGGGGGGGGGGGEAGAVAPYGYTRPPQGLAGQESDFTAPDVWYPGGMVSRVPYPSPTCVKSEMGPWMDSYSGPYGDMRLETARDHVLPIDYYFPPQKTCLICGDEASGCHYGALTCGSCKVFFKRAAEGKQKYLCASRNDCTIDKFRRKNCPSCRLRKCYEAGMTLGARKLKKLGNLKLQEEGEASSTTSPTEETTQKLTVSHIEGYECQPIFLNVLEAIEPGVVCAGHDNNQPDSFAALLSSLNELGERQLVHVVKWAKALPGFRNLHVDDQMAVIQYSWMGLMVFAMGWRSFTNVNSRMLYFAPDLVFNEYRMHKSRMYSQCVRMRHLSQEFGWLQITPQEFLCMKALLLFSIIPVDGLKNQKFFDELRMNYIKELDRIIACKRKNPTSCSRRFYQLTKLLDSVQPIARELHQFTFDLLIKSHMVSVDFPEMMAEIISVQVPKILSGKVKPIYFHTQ

`CC(C(=O)O)c1ccc2c(c1)CC(=O)c1ccccc1S2` (centres undefined): the result in test [1], in test [2], in test [3], in test [4], in test [5] and in test [6] was inactive. In addition, the molecule was classed as inactive in test [7], in [9], in test [10] and in test [16]. In addition, the Potency result in [8], in test [11], in test [12], in test [13], in test [14] and in test [15] was “inactive” throughout. Also, the Potency result in [17] and in test [18] was “inactive” throughout.
For `C=Cc1ccccn1`, the molecule was classed as inactive in test [1], in [2], in test [3], in test [4], in test [5] and in [6]. For the same molecule, the outcome in test [7], in test [9] and in test [10] was inactive. Also, the Potency result in [8], in [11], in test [12], in test [13], in [14] and in test [17] was “inactive” each time.
Take `CC(=O)Nc1ccc(S(=O)(=O)Cl)cc1`: the result in test [1], in test [2], in test [3], in test [4], in test [19] and in test [5] was inactive. The result in test [7], in test [9] and in [10] was inactive. Also, the Potency entry in test [8], in test [11], in test [12], in test [13], in test [14] and in test [17] was “inactive” in each case.
For the molecule `CC(N)C(=O)OC(C)(C)Cc1ccc(Cl)cc1` (centres undefined), the molecule was called inactive in test [1], in [2], in [3], in test [4], in [19] and in test [5]. Further, the call in [7] and in [10] was inactive. The Potency in test [11] is 21.1 µM (active). Besides, the Potency result in test [14] and in test [17] was “inactive” in each case.
Regarding `O=S(=O)(O)c1cc(O)c2ccc(Nc3ccccc3)cc2c1`, the molecule was classed as inactive in test [1], in test [2], in test [3], in test [4], in test [19] and in test [5]. The molecule was classed as inactive in test [7]. The Potency result in [12], in test [13], in test [14] and in test [17] was “inactive” each time.
Regarding `COC(=O)CCc1ccc(OCC(O)CNC(C)C)cc1` (centres undefined), the result in test [1], in test [2], in test [3], in test [4], in test [19] and in test [5] was inactive. In addition, the molecule was classed as inactive in test [7] and in [10]. Further, the Potency result in test [8] and in test [14] was “inactive” in each case.
With `CCOC(=O)c1ccc(OC(=O)CCCCCN=C(N)N)cc1`, in test [1], the fluorescence, % of fluorescein was -0.102% [at 18.6 µM]. For the same molecule, the fluorescence, % of fluorescent control was -0.0274% [at 18.6 µM] in test [2], 0.226% [at 18.6 µM] in [4], 0.0222% [at 18.6 µM] in test [5] and 0.0159% [at 18.6 µM] in test [7]. Also, the activity change in [3] is -0.162% [at 18.6 µM]. For the same molecule, in [19], the fluorescence, % of Rose Bengal is -0.0877% [at 18.6 µM]. Also, the molecule was classed as inactive in test [10]. Besides, the Potency entry in test [13] and in [17] was “inactive” each time.
In the case of `COc1ccc2c(c1)C(=O)N(CCc1ccc(S(=O)(=O)NC(=O)NC3CCCCC3)cc1)C(=O)C2(C)C`, in test [1], the fluorescence, % of fluorescein was 0.0317% [at 18.6 µM]. Besides, the fluorescence, % of fluorescent control in [2] is 0.0227% [at 18.6 µM]; in test [4], -0.0169% [at 18.6 µM]; in test [5], -0.0823% [at 18.6 µM]; in test [7] it was -0.0057% [at 18.6 µM]. Also, the activity change in test [3] was 0.0882% [at 18.6 µM]. Also, the fluorescence, % of Rose Bengal in [19] was -0.0384% [at 18.6 µM]. The Potency entry in test [8], in [11], in test [12], in [13], in test [14] and in test [15] was “inactive” in each case. Also, the Potency entry in [17] and in test [18] was “inactive” in each case. Also, the result in test [9], in test [10], in test [20] and in test [16] was inactive.
Take `CCOc1cc([N+](=O)[O-])c(OCC)cc1N1CCOCC1`: the call in test [1], in [2], in test [3], in test [4], in [19] and in [5] was inactive. For the same molecule, the result in test [7] was inactive. Further, the Potency result in [8], in test [11] and in test [14] was “inactive” each time.
